Among the test systems are NCI-H226 lung; NCI-H322M lung; HOP-62 NSCLC; NCI-H460 lung; HOP-92 NSCLC; NCI-H522 lung; A549/ATCC NSCLC; 786-0 renal; DU-145 prostate; K-562 leukemia; MALME-3M melanoma; MDA-MB-231 breast; RXF 393 renal; SF-268 CNS; SF-295 CNS; SF-539 CNS; UACC-257 melanoma; M14 melanoma; HCT-15 colon; COLO 205 colon.
Holding throughout (assay): NCI-60 one-dose screen, 48 h (100 = growth as untreated, 0 = no growth, -100 = all killed)
Conditions in all cases: 10 µM unless noted

This is part of a sample that, as a whole, favours compounds with a hit. Of some 83,000 tested, about 20% had one in any assay.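 Treatment: one concentration, 48 hours, 96-well format. Scoring: percent growth, with anything below 10 considered active.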 A number with no mark means an inactive call. The source made the active and inactive calls.

As for `COC(=O)C(Cc1ccccc1)NS(=O)(=O)/N=C1\NC(=O)NC1=C(Cl)Cl` (configuration not stated), the growth in the test on NCI-H226 lung is 107%; in the test with NCI-H322M lung, 91.4%; in the test with HOP-62 NSCLC, 101%; with NCI-H460 lung, 97.6%; in the test on HOP-92 NSCLC, 49.9%; with NCI-H522 lung, 96.2%. The growth is 105% in the test on A549/ATCC NSCLC; 77% with 786-0 renal; 105% with DU-145 prostate; 91.8% in the test on K-562 leukemia; 94.8% with MALME-3M melanoma; 101% in the test with MDA-MB-231 breast. Further, the growth was 119% in the test with RXF 393 renal; 82.9% in the test on SF-268 CNS; 99.5% in the test with SF-295 CNS; 54% in the test with SF-539 CNS; 91% with UACC-257 melanoma; 92.9% with M14 melanoma. The growth in the test on HCT-15 colon is 99.5%.
Turning to `O=C(CN1CCOCC1)NNc1ncnc2ccccc12`, the growth in the test with NCI-H226 lung is 107%; with NCI-H322M lung, 102%; with HOP-62 NSCLC, 115%; in the test on NCI-H460 lung, 108%; with HOP-92 NSCLC, 51.5%; with A549/ATCC NSCLC, 105%. Further, the growth in the test on 786-0 renal is 58.9%; in the test on COLO 205 colon it was 102%; in the test on DU-145 prostate it was 102%; in the test on K-562 leukemia it was 0.401% (active); with MALME-3M melanoma, -74.5% (active); in the test on MDA-MB-231 breast, 2.91% (active). The growth in the test with RXF 393 renal is -39.7% (active); with SF-268 CNS it was 97.4%; with SF-295 CNS, 95.9%; in the test on SF-539 CNS, 82.1%; in the test with UACC-257 melanoma, 86.3%; in the test with M14 melanoma, 55.2%. In addition, the growth in the test on HCT-15 colon was 70.8%.
Regarding `Cc1sc2nc(NCc3ccccc3Cl)[nH]c(=O)c2c1C`, the growth is 88.5% in the test on NCI-H226 lung; 96.6% with NCI-H322M lung; 93.4% with HOP-62 NSCLC; 50.4% in the test with NCI-H460 lung; 91.3% with HOP-92 NSCLC; 95.3% in the test on NCI-H522 lung. Also, the growth with A549/ATCC NSCLC is 84%; in the test with 786-0 renal, 91%; with DU-145 prostate, 98%; with K-562 leukemia, 54.8%; with MALME-3M melanoma, 100%; in the test on MDA-MB-231 breast, 73%. Also, the growth in the test on RXF 393 renal was 94.3%; in the test with SF-268 CNS it was 87.6%; in the test with SF-295 CNS, 80.2%; with SF-539 CNS, 77.7%; in the test with UACC-257 melanoma, 106%; in the test on M14 melanoma, 105%. Moreover, in the test on HCT-15 colon, the growth was 47.3%.
Turning to `CN(C)CCCOc1c2ccc(Cl)cc2nc2c1oc1ccc(Cl)cc12`, the growth with NCI-H226 lung is 1.15% (active); in the test on NCI-H322M lung, 18.8%; in the test with HOP-62 NSCLC, 32.8%; with NCI-H460 lung, -74.2% (active); in the test on HOP-92 NSCLC it was 3.27% (active); with NCI-H522 lung it was 21%. Moreover, the growth with A549/ATCC NSCLC was -45.3% (active); in the test with 786-0 renal, -93.2% (active); with DU-145 prostate it was -75.7% (active); with K-562 leukemia, -39.8% (active); with MALME-3M melanoma it was 0.745% (active); with MDA-MB-231 breast, -48.3% (active). The growth in the test on RXF 393 renal was -86.6% (active); in the test on SF-268 CNS, 25.9%; in the test with SF-295 CNS it was 11.9%; in the test on SF-539 CNS it was 16.5%; in the test on UACC-257 melanoma, 41.3%; in the test with M14 melanoma it was -49.5% (active). Also, the growth in the test on HCT-15 colon was -80.5% (active).
Consider `COc1cc(OC)c(S(=O)(=O)NNC(=O)c2ccncc2)cc1C(=O)/C=C/c1ccc(C)cc1`, for which the growth in the test on NCI-H226 lung is 89.5%; in the test with NCI-H322M lung, 62.3%; with HOP-62 NSCLC, 103%; in the test with NCI-H460 lung, 63.4%; in the test with HOP-92 NSCLC, 42.1%; with A549/ATCC NSCLC it was 93.4%. The growth with 786-0 renal is 57.1%; in the test on COLO 205 colon it was 99%; with DU-145 prostate, 83.1%; in the test on K-562 leukemia, 27.3%; in the test on MALME-3M melanoma it was 95.5%; in the test on MDA-MB-231 breast, 67.4%. Further, the growth is 82.9% with RXF 393 renal; 60.9% in the test with SF-268 CNS; 107% in the test on SF-295 CNS; 65.3% with SF-539 CNS; 99.6% in the test on UACC-257 melanoma; 56.4% in the test with M14 melanoma. In addition, the growth in the test on HCT-15 colon was 85.3%.
`Clc1ccc(Cc2nnc3sc(-c4cccnc4)nn23)cc1`: the growth in the test on NCI-H226 lung was 93%; in the test on NCI-H322M lung it was 87.8%; in the test on HOP-62 NSCLC, 107%; in the test on NCI-H460 lung, 103%; in the test on HOP-92 NSCLC it was 91.9%; in the test with NCI-H522 lung it was 89.5%. The growth with A549/ATCC NSCLC was 98.2%; in the test with 786-0 renal, 92.6%; in the test on DU-145 prostate it was 101%; with K-562 leukemia, 87.1%; in the test with MALME-3M melanoma, 108%; in the test on MDA-MB-231 breast, 93.6%. In addition, the growth was 85.9% in the test on RXF 393 renal; 96.4% in the test with SF-268 CNS; 99.9% with SF-295 CNS; 92.5% with SF-539 CNS; 109% with UACC-257 melanoma; 106% in the test with M14 melanoma. Further, the growth with HCT-15 colon was 99.6%.
Consider `CCCC(=O)NC(c1cccc(N(C)C)c1)c1cc(C)c2cccnc2c1O` (configuration not stated), for which the growth was 65.4% in the test with NCI-H226 lung; 44.9% in the test on NCI-H322M lung; 44% in the test with HOP-62 NSCLC; 25.7% with NCI-H460 lung; 64.2% in the test on HOP-92 NSCLC; 75.3% with NCI-H522 lung. Also, the growth in the test on A549/ATCC NSCLC was 79.3%; in the test with 786-0 renal it was 56.6%; in the test with DU-145 prostate it was 66.2%; in the test on K-562 leukemia it was 35.3%; with MALME-3M melanoma, 79.8%; in the test with MDA-MB-231 breast, 48.2%. For the same molecule, the growth in the test with RXF 393 renal is 82.1%; in the test on SF-268 CNS it was 55.1%; in the test on SF-295 CNS, 42.3%; in the test on SF-539 CNS it was 53.9%; with UACC-257 melanoma, 90.6%; in the test with M14 melanoma, 49.3%. Also, in the test on HCT-15 colon, the growth was 24.9%.
Regarding `CN1C(=O)N(c2ccccc2)C2N=C(N/N=C/c3ccccc3)SC21` (configuration not stated), the growth in the test on NCI-H226 lung is 58.7%; in the test on NCI-H322M lung it was 42.5%; in the test on HOP-62 NSCLC, 39%; in the test on NCI-H460 lung it was 9.53% (active); with HOP-92 NSCLC it was 55.1%; in the test on A549/ATCC NSCLC, 33%. Moreover, the growth is 33.9% in the test with 786-0 renal; 3.78% (active) with COLO 205 colon; 19.6% with DU-145 prostate; 12% in the test on K-562 leukemia; 47.9% in the test with MALME-3M melanoma; 31.9% with MDA-MB-231 breast. Moreover, the growth in the test on RXF 393 renal is -2.78% (active); in the test on SF-268 CNS, 55%; in the test with SF-295 CNS, 30.5%; in the test with SF-539 CNS, -6.36% (active); in the test on UACC-257 melanoma it was 64%; in the test with M14 melanoma it was -18.9% (active). In addition, the growth in the test on HCT-15 colon is 30.3%.

The values are drawn from PubChem BioAssay (NCI).
